Compound activity from PubChem BioAssay.
JMJD2A Tudor inh – JMJD2A Tudor domain (human) inhibition; O75164; AlphaScreen JMJD2A-Tudor / H3K4me3 peptide binding; Potency, µM (series often up to 114 µM), for the others: at the top dose activity change, negative = inhibition, actives largely listed as inhibitors; 390,000 compounds, 4.4% hits; further: on the % scale 0 is the no-effect control and ±100 the full control effect; nearly all actives have a fitted effect of over 50% in size
BAZ2B block – blocks human BAZ2B | 360,000 compounds, 4.4% hits | Potency, µM (doses to about 114 µM), inactives show top-dose activity change, negative = inhibition, usual class: inhibitors | AlphaScreen BAZ2B-H3K14Ac peptide displacement; further: on the % scale 0 is the no-effect control and ±100 the full control effect; nearly all actives have a fitted effect of over 60% in size
Target sequence (Q9UIF8 whole entry, looked up): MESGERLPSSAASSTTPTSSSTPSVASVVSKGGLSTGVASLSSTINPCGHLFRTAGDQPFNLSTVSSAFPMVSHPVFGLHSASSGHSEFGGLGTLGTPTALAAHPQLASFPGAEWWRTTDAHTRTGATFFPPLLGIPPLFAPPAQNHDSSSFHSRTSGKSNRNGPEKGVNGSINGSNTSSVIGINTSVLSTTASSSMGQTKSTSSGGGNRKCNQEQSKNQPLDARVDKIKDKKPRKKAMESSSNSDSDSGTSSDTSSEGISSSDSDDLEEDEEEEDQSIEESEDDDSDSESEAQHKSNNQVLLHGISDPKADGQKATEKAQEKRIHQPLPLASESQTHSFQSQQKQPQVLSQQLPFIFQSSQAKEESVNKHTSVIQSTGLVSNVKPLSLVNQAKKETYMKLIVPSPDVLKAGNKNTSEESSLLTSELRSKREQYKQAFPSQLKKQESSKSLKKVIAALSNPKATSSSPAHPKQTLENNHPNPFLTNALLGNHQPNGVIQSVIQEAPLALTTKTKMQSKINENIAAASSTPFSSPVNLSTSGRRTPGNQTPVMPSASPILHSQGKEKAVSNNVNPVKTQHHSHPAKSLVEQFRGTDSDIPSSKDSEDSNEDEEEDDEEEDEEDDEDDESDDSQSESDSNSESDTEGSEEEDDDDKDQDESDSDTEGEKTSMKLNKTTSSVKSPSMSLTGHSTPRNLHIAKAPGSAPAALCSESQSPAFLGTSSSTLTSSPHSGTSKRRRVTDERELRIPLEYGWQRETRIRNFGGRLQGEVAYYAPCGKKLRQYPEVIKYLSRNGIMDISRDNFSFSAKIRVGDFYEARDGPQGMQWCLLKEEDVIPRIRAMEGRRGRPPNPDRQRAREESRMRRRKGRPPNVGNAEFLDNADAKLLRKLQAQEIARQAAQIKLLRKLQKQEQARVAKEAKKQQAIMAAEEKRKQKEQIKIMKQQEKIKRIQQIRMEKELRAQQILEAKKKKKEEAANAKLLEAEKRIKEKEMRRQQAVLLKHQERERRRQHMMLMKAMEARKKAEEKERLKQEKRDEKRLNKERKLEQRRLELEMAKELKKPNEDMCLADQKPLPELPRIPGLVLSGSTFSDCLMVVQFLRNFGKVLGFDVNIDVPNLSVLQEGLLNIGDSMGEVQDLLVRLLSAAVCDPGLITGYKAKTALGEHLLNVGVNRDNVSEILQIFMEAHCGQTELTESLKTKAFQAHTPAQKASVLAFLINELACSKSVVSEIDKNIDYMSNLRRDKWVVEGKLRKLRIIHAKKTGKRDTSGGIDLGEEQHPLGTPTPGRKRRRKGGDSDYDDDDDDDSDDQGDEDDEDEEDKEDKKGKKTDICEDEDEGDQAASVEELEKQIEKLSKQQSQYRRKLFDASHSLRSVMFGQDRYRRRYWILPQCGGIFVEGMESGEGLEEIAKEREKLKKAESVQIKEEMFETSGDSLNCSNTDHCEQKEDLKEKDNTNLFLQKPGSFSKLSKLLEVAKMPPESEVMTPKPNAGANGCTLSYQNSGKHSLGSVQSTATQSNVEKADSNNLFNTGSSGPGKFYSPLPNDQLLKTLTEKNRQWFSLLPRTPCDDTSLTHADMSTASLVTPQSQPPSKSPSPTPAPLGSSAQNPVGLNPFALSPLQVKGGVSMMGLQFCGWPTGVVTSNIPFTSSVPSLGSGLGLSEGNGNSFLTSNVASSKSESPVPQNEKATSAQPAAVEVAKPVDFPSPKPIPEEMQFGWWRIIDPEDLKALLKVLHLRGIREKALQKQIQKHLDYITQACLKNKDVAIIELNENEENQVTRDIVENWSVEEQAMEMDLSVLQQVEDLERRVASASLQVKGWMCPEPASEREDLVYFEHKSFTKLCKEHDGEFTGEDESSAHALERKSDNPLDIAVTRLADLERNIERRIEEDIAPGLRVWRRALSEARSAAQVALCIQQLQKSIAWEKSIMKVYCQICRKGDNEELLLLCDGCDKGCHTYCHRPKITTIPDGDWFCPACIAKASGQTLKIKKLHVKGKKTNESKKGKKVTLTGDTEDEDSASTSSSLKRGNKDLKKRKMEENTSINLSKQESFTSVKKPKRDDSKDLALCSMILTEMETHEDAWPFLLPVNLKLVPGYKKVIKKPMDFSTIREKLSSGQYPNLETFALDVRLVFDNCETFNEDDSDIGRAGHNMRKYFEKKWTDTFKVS
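Multi-concentration screen (max 110 uM) measuring displacement of acetylated histone H3 peptide from BAZ2B by AlphaScreen, using 50 nM protein, 50 nM peptide and 10 ug/mL streptavidin donor plus Ni-chelate acceptor beads.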
HP1b binding inh – inhibitors of HP1-beta chromodomain binding to methylated histone tails | 390,000 compounds, 0.56% hits | Potency, µM (top dose mostly 114 µM), without a hit: top-dose activity change, negative = inhibition, hits mostly inhibitors | AlphaScreen HP1-beta / biotin-H3K9me3 peptide binding | AID 540317; further: nearly all actives have a fitted effect of over 70% in size
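AlphaScreen: HP1-beta (50 nM) preformed 30 min with biotin-H3(1-18)K9me3 peptide (50 nM) in PBS pH 7.4, 0.01% Tween-20. Compound added for 30 min at RT, then streptavidin donor/nickel chelate acceptor beads (10 ug/mL) for 30 min.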
G9a inh – blocks human histone lysine methyltransferase G9a; G9a H3K9 monomethylation, AlphaScreen, 2 h; Potency, µM (top dose mostly 102 µM), without a hit: at the highest dose activity, negative = inhibition, actives largely listed as inhibitors; 350,000 compounds, 8.8% hits; further: on the % scale 0 is the no-effect control and ±100 the full control effect; nearly all actives have a fitted effect of over 75% in size
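AlphaScreen read-out: biotin-H3K9 peptide (500 nM) methylation by 20 nM enzyme with 20 uM SAM, 2 h at room temperature after 15 min compound preincubation; anti-monomethyl H3K9 antibody plus donor/acceptor beads, 10 min dark.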
Sfp PPTase inh – inhibitors of Bacillus subtilis Sfp phosphopantetheinyl transferase; Q9F4F7; Potency, µM, for inactives: largest response in the series, negative = inhibition, actives largely listed as inhibitors; 310,000 compounds, 3.5% hits; Biochemical Sfp PPTase activity, qHTS;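 further: the enzyme is Sfp with the accession as filed and its product quenches rhodamine fluorescence; 0% = enzyme reaction without inhibitor and -100% = no enzyme wells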
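Step 1, compound plus 15 nM Sfp-PPTase, 15 min, room temperature. Step 2, add rhodamine-CoA (5 uM) and BHQ-2-YbbR (12.5 uM). Step 3, read 525/598 nm fluorescence at 0 and 30 min.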
12-LOX inh – inhibitors of human 12S-lipoxygenase ALOX12 | purified 12hLO, xylenol orange hydroperoxide absorbance | Potency, µM (series often up to 108 µM), for the others: at the top dose activity change, negative = inhibition, hits mostly inhibitors | 580,000 compounds, 1.1% hits; further: on the % scale 0 is the no-effect control and ±100 the full control effect
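Purified human 12hLO at 150 nM in 25 mM Hepes, 0.01% Triton X-100, pH 7.0, preincubated 15 min at room temperature with compound. Reaction started with 40 uM arachidonic acid, 30 min at room temperature. Hydroperoxide measured by Fe-xylenol orange, 573/405 nm absorbance ratio.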
* marks the source's active call; other numbers are inactive results; ? = inconclusive; . = no result shown; [ ] = another dose, or the depositor's remark. Hits are enriched below; roughly 8.7% of the tested compounds scored in any of these assays. The call rests on the fitted dose curve; in most records, active means well fitted curve in the direction sought with a large enough effect; inconclusive means small, poorly fitted or top-dose-only effect, or another doubt; inactive means no such curve, though single readings can be large; an effect the other way counts as inactive or inconclusive. Potency means the concentration at half of the fitted maximal effect.

SMILES	JMJD2A Tudor inh	BAZ2B block	HP1b binding inh	G9a inh	Sfp PPTase inh	12-LOX inh
O=C(CSc1nnc(COc2ccc(Cl)cc2)o1)Nc1ccc(N2CCOCC2)cc1	-6.2%	4.0%	15.4%	31.6µM*	.	-2.7%
O=C(CS(=O)(=O)c1ccccc1)Nc1nnc(Cc2ccccc2)s1	-6.8%	-26.2%	-13.4%	31.6µM*	44.7µM*	0.0%
C=CCn1c(-c2cccc(S(=O)(=O)N(CC)CC)c2)n[nH]c1=S	12.6µM*	.	13.0%	3.55µM*	?	?
Cc1ccccc1Nc1nc(N)nc(COC(=O)c2c(C)noc2C)n1	-8.3%	.	21.0%[57 µM]	.	.	-12.1%
CC1(C)CC(=O)C(C(C2=C(O)CC(C)(C)CC2=O)c2cc(Cl)cc(Cl)c2O)C(=O)C1 (centres undefined)	.	.	.	.	.	-64.6%
COc1ccccc1NC(=O)c1cc2cc3ccc(OC)c(Cl)c3nc2s1	56.2µM*	79.4µM*	5.4%[57 µM]	28.2µM*	.	?
CCN1/C(=C2\C(=O)N(c3ccccc3)N=C2C)C=Cc2cc(C)ccc21	-8.4%	56.2µM*	21.3%	?	18.0%	?
NC(N)=Nc1nc(-c2ccccc2)c2ccccc2n1	-16.1%	-14.4%	34.7%	-23.6%	50.1µM*	?
Cn1c(=O)c2c(ncn2CCC(=O)Nc2ccc(F)c(F)c2)n(C)c1=O	.	.	.	.	.	7.0%
O=C(CCCN1C(=O)/C(=C\c2ccccc2)SC1=S)Nc1ccc(C(=O)O)cc1	?	-26.4%	-23.1%	?	6.9%	-23.9%
Cc1ccc(C(=O)c2c(C)c(C)cc(C)c2C)cc1	.	.	.	.	.	-1.1%
Cc1noc(-c2cn(C3CCN(C(=O)c4ccc(F)cc4Cl)CC3)nn2)n1	.	.	.	.	.	29.2%
O=S(=O)(c1cc(F)ccc1F)N1CCN(Cc2cccc3cccnc23)CC1	.	.	.	.	.	15.8µM*
CCc1nnc(NC(=O)CSCc2cc(=O)n3nc(C)sc3n2)s1	17.8µM*	-12.5%	24.3%	47.5%	7.6%	-11.0%
Cc1cc(C)c2c(N)c(C#N)sc2n1	.	.	.	.	.	-1.5%
CN(C)/C=C/C(=O)c1cnc(-c2ccccc2Cl)s1	-31.2%	-36.4%	17.8%	-28.0%	19.7%	8.91µM*
COc1cccc(C2c3c(ncn(-c4ccccc4OC)c3=N)Oc3ccc4ccccc4c32)c1 (centres undefined)	56.2µM*	.	.	.	.	.
CN(Cc1cccnc1)Cc1nc(C2(O)CCN(Cc3ccc(C(F)(F)F)cc3)CC2)cs1	.	.	.	.	.	9.6%
COc1ccc(CNC(=O)CCc2cccnc2)cc1OC	.	.	.	.	.	-6.4%
Nc1c(C(=O)O)nnn1Cc1ccccc1	-23.1%	-30.0%	6.1%	?	-4.2%	-18.3%
CCOc1ccccc1NC(=O)C1C2C=CC(O2)C1C(=O)O (centres undefined)	-27.2%	?	36.3%	?	?	?
C=CCNC(=O)c1ccccc1NS(=O)(=O)c1ccc(SC)cc1	-1.1%	0.5%	34.2%	-3.6%[12.7 µM]	10.6%	-7.6%
CCCCn1nnnc1C1(C)CCC(=O)N1c1ccc(N2CCOCC2)cc1 (centres undefined)	.	.	.	.	.	-0.7%
CCC(C)NC(=O)C1=CCN(S(=O)(=O)c2ccc(C)cc2)CC1 (centres undefined)	-11.6%	-0.1%	5.6%	50.1µM*	1.3%	1.5%
O=C(c1cccc(NS(=O)(=O)c2ccc(F)c(F)c2)c1)N1CCN(C(c2ccccc2)c2ccccc2)CC1	-34.4%[57.1 µM]	-5.0%	14.8%	50.1µM*	-3.2%	2.4%
SMILES	JMJD2A Tudor inh	BAZ2B block	HP1b binding inh	G9a inh	Sfp PPTase inh	12-LOX inh
COc1cc(/C=C/C(=O)c2cccc(O)c2)cc(Cl)c1O	.	.	.	.	.	25.1µM*
O=C(NCc1cccs1)c1cc(-c2cccnc2)nc2ccc(Br)cc12	.	.	.	.	.	-3.4%
O=C(CSc1cccc2cccnc12)Nc1cc(C(=O)O)cc(C(=O)O)c1	-11.6%	-4.1%	39.2%	.	-26.1%	25.1µM*
Cc1cccc(C(=O)NC(=S)Nc2ccc(S(=O)(=O)N3CCCCC3)cc2)c1	-2.1%[11.4 µM]	-25.1%	38.0%	-6.6%[12.7 µM]	4.7%	11.2µM*
COc1ccc2cc(C(=O)NC3CCS(=O)(=O)C3)[nH]c2c1 (centres undefined)	.	.	.	.	.	6.0%
CCCCC(=O)N(C)C(c1ccccc1)c1c[nH]c2ccccc12 (centres undefined)	.	.	.	.	.	-64.0%
CCOc1ccc(CC(=O)Nc2cccc3cccnc23)cc1	.	.	.	.	.	12.5%
Cc1ccccc1C(=O)Nc1sc2c(c1C(=O)O)CCC2	-11.3%	?	0.7%	50.1µM*	11.6%	-0.4%
Cc1ccc(NC(=O)Nc2c(NC3CCCCC3)c3ccccc3oc2=O)cc1F	.	.	.	.	.	-0.8%
